# Test results published in the supplement of paper PMC4206461.
# System: Pseudomonas aeruginosa PA14 wild type
# Test: respiration area under curve with compound as sole nitrogen source, 24 h (OmniLog AUC (arbitrary units)); higher = more respiration / better utilisation as nitrogen source, active = 2000 or more
# Conditions: plate: PM8
# Experimental: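 Biolog Phenotype MicroArray plates PM6-PM8: each di/tripeptide is the sole nitrogen source (IF-0 medium with succinate/ferric citrate and dye mix A). Tetrazolium reduction was read in the OmniLog every 15 min for 24 h at 37°C and summarised as area under the respiration curve (arbitrary units). The paper counts values below 2000 as no respiration and above 8000 as solid respiration. Replicate datasets are averaged.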
row,SMILES,respiration area under curve
1,N[C@@H](Cc1ccc(O)cc1)C(=O)NCC(=O)NCC(=O)O,11300 (active)
